According to PubChem BioAssay (NCATS):
A number with no mark means an inactive call. Inconclusive results are not listed. Entries that show only a call come without a potency. Active and inactive are the calls of the source. Calls follow the shape of the dose curve; as a rule, active = well fitted curve in the direction sought with a large enough effect; inconclusive = small, poorly fitted or top-dose-only effect, or another doubt; inactive = no such curve, though single readings can be large; an effect the other way counts as inactive or inconclusive.

Legend:
[1] = molecular target: Glutathione peroxidase 1 (Homo sapiens) (UniProt P07203); assay: Primary qHTS Assay for Inhibitors of Recombinant Selenoprotein Glutathione Peroxidase 1 (GPX1) (AID 1845191); also: nearly all actives have a fitted effect of over 65% in size
Summary of the method: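 GPX1 10 nM, GR 100 nM, GSH 1 mM, NADPH 0.5 mM, CHP 0.5 mM (final). 30-min cpd preincubation, RT. Ex340/Em450 read t=0, t=15 min.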

[2] = molecular target: Phospholipid hydroperoxide glutathione peroxidase GPX4 (Homo sapiens) (UniProt P36969); assay: Primary qHTS Assay for Inhibitors of Recombinant Selenoprotein Glutathione Peroxidase 4 (GPX4) (AID 1845192); also: nearly all actives have a fitted effect of over 65% in size; as to activity change, negative = inhibition: series mostly up to about 50 µM
Summary of the method: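 qHTS, GR-coupled: GPX4 200 nM + cpd 30 min RT → GSH 1 mM, NADPH 0.5 mM, GR 100 nM → CHP 0.5 mM start; fluor 340/450 at t0 and t15 min; no-enzyme wells as control.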

[3] = molecular target: Luciferin 4-monooxygenase (Photinus pyralis) (UniProt P08659); assay: Primary firefly luciferase (FLuc) qHTS assay for identification of artifact compounds. (AID 1845220); also: nearly all actives have a fitted effect of over 60% in size; as to activity change, negative = inhibition: series mostly up to about 54 µM
Summary of the method: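 qHTS, 15 min compound preincubation with substrate (10 uM luciferin, 10 uM ATP) at RT, then 10 nM FLuc; 5 min; luminescence; % inhibition vs no-enzyme/DMSO controls, 4-parameter Hill fit.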

[4] = Primary fluorescence-based thiol-reactive (MSTI) qHTS assay for identification of artifact compounds. (AID 1845221); also: nearly all actives have a fitted effect of over 65% in size; also: potency is read from the fitted curve at half-maximal effect;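 as to activity change, negative = thiol reactive: series mostly up to about 54 µM; thiol-reactive compounds lower the probe fluorescence signal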
Summary of the method: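 Thiol-reactive compounds detected by quenching of 4 uM MSTI fluorescence (525/598 nm) after 1 h room-temperature dark incubation in PBS pH 7.4, 2% DMSO. qHTS titration; percent inhibition Hill-fitted against Acetyl-MSTI/MSTI controls.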

[5] = test system: Nanoluciferase (engineered Oplophorus gracilirostris luciferase); assay: Primary Nanoluciferase (NLuc) qHTS assay for identification of artifact compounds. (AID 1845222); also: series mostly up to about 54 µM
Summary of the method: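 Luminescence read-out of secreted NLuc in S16 cell conditioned medium (1:55); compounds tested with 15 min RT preincubation, then Nano-Glo substrate 1:100, 5 min. % inhibition vs no-enzyme and DMSO controls, 4-parameter Hill fit.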

Sequence of Phospholipid hydroperoxide glutathione peroxidase GPX4 (Homo sapiens) (P36969 whole entry, looked up): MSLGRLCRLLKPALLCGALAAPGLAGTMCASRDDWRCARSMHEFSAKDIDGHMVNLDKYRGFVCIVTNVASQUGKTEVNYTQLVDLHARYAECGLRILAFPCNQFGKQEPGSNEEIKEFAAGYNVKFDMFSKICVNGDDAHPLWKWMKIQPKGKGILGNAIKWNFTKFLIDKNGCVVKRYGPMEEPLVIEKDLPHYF
Sequence of Glutathione peroxidase 1 (Homo sapiens) (P07203 whole entry, looked up): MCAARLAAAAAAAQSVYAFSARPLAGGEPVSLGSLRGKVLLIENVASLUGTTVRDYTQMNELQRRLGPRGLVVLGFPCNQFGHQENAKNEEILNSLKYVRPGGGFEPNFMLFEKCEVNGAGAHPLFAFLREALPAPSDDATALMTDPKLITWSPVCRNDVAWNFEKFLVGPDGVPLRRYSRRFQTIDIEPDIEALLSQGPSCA

Row | Compound | Potency [1] | Potency [2] | Potency [3] | Potency [4] | Potency [5] | activity change, negative = inhibition [3] | activity change, negative = thiol reactive [4] | activity, negative = inhibition [5]
1 | CCN1CCN(C(=O)N[C@@H](C(=O)N[C@@H]2C(=O)N3[C@@H]2SC(C)(C)[C@@H]3C(=O)O)c2ccccc2)C(=O)C1=O | inactive | inactive | inactive | inactive | inactive |  |  | 
2 | CC1(C)CC[C@]2(C(=O)O)CC[C@]3(C)C(=CCC4[C@@]5(C)CC[C@H](O[C@H]6O[C@H](C(=O)O)[C@@H](O)[C@H](O[C@@H]7O[C@H](CO)[C@H](O)[C@H](O)[C@H]7O)[C@H]6O)C(C)(C)C5CC[C@]43C)[C@@H]2C1 (stereo not given in full) | inactive | inactive |  |  |  | 1.03% [at 11.6 µM] | 239% [at 11.5 µM] | 2.24% [at 11.6 µM]
3 | COC(=O)/C=C/c1ccc(O[C@@H]2O[C@H](CO)[C@@H](O)[C@H](O)[C@H]2O)cc1 | inactive | inactive | inactive | inactive | inactive |  |  | 
4 | O=C(OCC1=CC(Cl)C(O)C(OC(=O)c2ccccc2)C1O)c1ccccc1 (stereo not given) | inactive | inactive | inactive | inactive | inactive |  |  | 
5 | COC(=O)C(CC1(OC(=O)C(C)C)c2ccccc2N2C(=O)C(C)(C)N(O)C21)n1cnc2ccccc2c1=O (stereo not given) | inactive | inactive | inactive | inactive | inactive |  |  | 
6 | COc1cc(C(=O)OC[C@H]2O[C@@H](OC(C)(C)C(=O)O)[C@H](O)[C@@H](O)[C@@H]2O)cc(OC)c1O | inactive | inactive | inactive | inactive | inactive |  |  | 
7 | COc1cc(C(=O)OCC2=CCC3C(C(=O)O)=COC(O[C@@H]4O[C@H](CO)[C@@H](O)[C@H](O)[C@H]4O)C23)ccc1O (stereo not given in full) | inactive | inactive | inactive | 11.6 µM (active) | inactive |  |  | 
8 | OCC1OC(Oc2cc(O)cc(/C=C/c3ccc(OC4OC(CO)C(O)C(O)C4O)cc3O)c2)C(O)C(O)C1O (stereo not given) | inactive | inactive | inactive | inactive | inactive |  |  | 
9 | O=C1NC(=O)/C(=C/c2cccc(C(F)(F)F)c2)S1 | inactive | inactive | inactive | 1.06 µM (active) | inactive |  |  | 
10 | CC(=O)/C=C/C1(O)C(C)CC(O[C@@H]2O[C@H](CO)[C@@H](O)[C@H](O)[C@H]2O)CC1(C)C (stereo not given in full) | inactive | inactive | inactive | 9.22 µM (active) | inactive |  |  | 
11 | Fc1ccccc1-c1nc2ccn(Cc3ccc(-c4ccc(C(F)(F)F)cc4C(F)(F)F)nn3)cc-2n1 | inactive | inactive | inactive | inactive | inactive |  |  | 
12 | CC(O)C/C=C/C=C/C(=O)OC1C=C2COC(=O)C2(O)C2(C)CCCC(C)(C)C12 (stereo not given) | inactive | inactive | inactive | inactive | inactive |  |  | 
13 | O=C(O)/C=C/c1ccc(O[C@@H]2O[C@H](CO)[C@@H](O)[C@H](O)[C@H]2O)cc1 | inactive | inactive | inactive | inactive | inactive |  |  | 
14 | CC(C)C1(O)C=C2C(=O)CC3C(C)(C(=O)O)CCCC3(C)C2CC1 (stereo not given) | inactive | inactive | inactive | inactive | inactive |  |  | 
15 | Cc1ncc(NC(=O)c2ccc(CN3CCN(C)CC3)c(C(F)(F)F)c2)cc1Nc1nccc(-c2cccnc2)n1 | inactive | inactive | inactive | inactive | inactive |  |  | 
16 | CC1(C)CC[C@]2(C(=O)O[C@@H]3O[C@H](CO)[C@@H](O)[C@H](O)[C@H]3O)CC[C@]3(C)C(=CCC4[C@@]5(C)CC[C@H](OC6OC(C(=O)O)C(OC7OC(CO)C(O)C(O)C7O)C(O)C6O)C(C)(C)C5CC[C@]43C)C2C1 (stereo not given in full) | inactive | inactive |  |  |  | -0.627% [at 11.6 µM] | 280% [at 11.5 µM] | 0% [at 11.6 µM]
17 | C=C1CCC[C@]2(C)CC[C@@](O)(C(=C)C(=O)O)C[C@@H]12 | inactive | inactive | inactive | inactive | inactive |  |  | 
18 | CO[C@H]1c2cc(C(C)C)c(O)c(O)c2[C@@]23CCCC(C)(C)C2[C@@H]1OC3=O (stereo not given in full) | inactive | inactive | inactive | 1.47 µM (active) | inactive |  |  | 
19 | Cc1ncc(Cl)cc1NCc1ccc(C(=O)NC(CC2CCCC2)C(=O)NC2CC2)s1 (stereo not given) | inactive | inactive | inactive | inactive | inactive |  |  | 
20 | CC(C)=C1CC2C(CCC2(C)O)C(C)(O)CC1=O (stereo not given) | inactive | inactive | inactive | 23.8 µM (active) | inactive |  |  | 
21 | CCNC(=O)C1CC(F)(c2ccc(CN3CCCC3)c(F)c2)C1 (stereo not given) | inactive | inactive | inactive | inactive | inactive |  |  | 
22 | C[C@@H]1O[C@@H](O[C@@H]2\C=C/C=C\C=C/C=C\C[C@H](C)OC(=O)/C=C\[C@H]3O[C@@H]3C[C@H](O)C[C@]3(O)C[C@@H](O)[C@@H](C(=O)O)[C@H](C2)O3)[C@H](O)[C@H](N)[C@@H]1O | inactive | inactive | inactive | inactive | inactive |  |  | 
23 | Cc1cn(-c2cc(NC(=O)c3ccc(C)c(Nc4nccc(-c5cnccn5)n4)c3)cc(C(F)(F)F)c2)cn1 | inactive | inactive | inactive | inactive | inactive |  |  | 
